Rows were chosen to be rich in hits. Some 32% of all compounds tested hit in one or more screens of this group.
CYP2C19 act: human CYP2C19 activators, primary screen, biochemical, luminescence; Cytochrome P450 2C19 (Homo sapiens), P33261; recombinant CYP2C19, luciferin-H EGE luminescence; hits give high values; 0 = fully inhibited enzyme, 1 = untreated enzyme; activation factor at 5 µM; 96,000 tested, under 10 active; AID 1025, 2008;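 active means activation factor of at least 2 at 5 µM in the primary screen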;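 further: 0 = wells with 2.5 mM tranylcypromine and 1 = vehicle-only wells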
CYP2C9 inhib: blockers of cytochrome P450 2C9 activity – biochemical, luminescence, ADME assay, primary screen. P11712. CYP2C9 Supersomes, luciferin-H conversion. inhibition, % at 5 µM. hit rate 20% among 96,000;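 active means blocking of liver enzyme CYP2C9 beyond about 50% at 5 µM, limit read from the data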
Target sequence (P11712 whole entry, looked up): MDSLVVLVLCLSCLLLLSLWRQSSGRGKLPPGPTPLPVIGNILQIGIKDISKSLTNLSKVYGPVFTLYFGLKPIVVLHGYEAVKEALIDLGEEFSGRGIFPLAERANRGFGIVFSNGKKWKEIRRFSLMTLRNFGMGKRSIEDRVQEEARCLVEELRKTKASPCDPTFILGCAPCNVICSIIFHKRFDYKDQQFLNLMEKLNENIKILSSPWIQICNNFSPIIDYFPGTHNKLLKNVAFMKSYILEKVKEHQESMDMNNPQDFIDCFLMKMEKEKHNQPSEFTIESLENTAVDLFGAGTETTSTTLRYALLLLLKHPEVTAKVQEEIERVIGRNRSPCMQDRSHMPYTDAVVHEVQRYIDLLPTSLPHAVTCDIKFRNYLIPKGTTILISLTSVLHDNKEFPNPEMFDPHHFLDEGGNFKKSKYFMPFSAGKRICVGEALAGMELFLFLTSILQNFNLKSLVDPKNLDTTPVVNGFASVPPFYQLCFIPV
CYP2C9 activ: human CYP2C9 activators, primary screen, biochemical, luminescence. AID 1024, 2008. activation factor at 5 µM. recombinant CYP2C9, luciferin-H conversion; hits give high values; factor 1 = untreated enzyme, 0 = blocked. hit rate 1.4% among 96,000;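 active means activation factor of 2 or more for CYP2C9 at a 5 µM dose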;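 further: 0 = sulfaphenazole-blocked wells and 1 = vehicle-only wells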
PostGolgi yeast: phenotypic screen on post-Golgi transport, primary screen | post-Golgi transport phenotypic cell assay | inhibition, % at 10 µM | hit rate 0.9% among 98,000;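 further: yeast cells grown in 1536-well plates; yeast grown about 18 h at 30C before absorbance read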
PostGolgi ctrl: growth inhibition of yeast control strain, primary screen, counter-screen for post-Golgi transport modulator project; efflux-deficient yeast background strain, growth absorbance A615, 16 h; hit rate 5% among 98,000; inhibition, % at 10 µM
CYP2C19 inhib: blockers of cytochrome P450 2C19 activity – biochemical, luminescence, ADME assay, primary screen. hit rate 21% among 96,000. inhibition, % at 5 µM. P33261. CYP2C19 Supersomes, luciferin-H EGE luminescence, 30 min. AID 778, 2007;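 active means CYP2C19 inhibition above a set limit at 5 µM in the primary screen, cut at about 50% in these data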;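 further: plate controls were negative control wells for no effect and 2.5 mM tranylcypromine positive control for full effect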
An asterisk follows results filed as active. Unless noted, no stated cut-off is given here; in the data, active means inhibition above about 30%; inactive means the rest.

What do the screens show for `Cc1csc(NC(=O)C(CC(C)C)NS(=O)(=O)c2ccc3c(c2)oc(=O)n3C)n1` (stereo not given)?
CYP2C19 act: 0.6; CYP2C9 inhib: 55*; CYP2C9 activ: 0.4; PostGolgi yeast: -2; PostGolgi ctrl: -7; CYP2C19 inhib: 36

Results for Cc1cc(C)n(C(=O)CN2C(=O)c3ccccc3C2=O)n1 ?
CYP2C19 act: 0.9; CYP2C9 inhib: 16; CYP2C9 activ: 0.8; PostGolgi yeast: -3; PostGolgi ctrl: 24; CYP2C19 inhib: 6

Results for COc1ccc(NC(=O)CN(c2ccccc2)S(=O)(=O)N(C)C)cc1OC ?
CYP2C19 act: 0.8; CYP2C9 inhib: 39; CYP2C9 activ: 0.6; PostGolgi yeast: 12; PostGolgi ctrl: -3; CYP2C19 inhib: 21

Results for Cc1cc(C(=O)OCC(=O)N(C)C2CCS(=O)(=O)C2)c(C)n1-c1ccccc1 (stereo not given) ?
CYP2C19 act: 0.8; CYP2C9 inhib: 7; CYP2C9 activ: 0.9; PostGolgi yeast: 5; PostGolgi ctrl: 2; CYP2C19 inhib: 22

Results for O=S(=O)(c1cnccc1N1CCN(/N=C/c2ccc(Cl)cc2)CC1)N1CCCCC1 ?
CYP2C19 act: 0.7; CYP2C9 inhib: 60*; CYP2C9 activ: 0.4; PostGolgi yeast: 18; PostGolgi ctrl: -13; CYP2C19 inhib: 33

Results for Cc1ccccc1C(=O)c1c[nH]c(C(=O)NCCCn2ccnc2)c1 ?
CYP2C19 act: 0.3; CYP2C9 inhib: 93*; CYP2C9 activ: 0.1; PostGolgi yeast: 9; PostGolgi ctrl: -4; CYP2C19 inhib: 67*

Results for CCc1c(C(=O)Nc2cc(C)ccc2OC)[nH]c(C)c1C(C)=O ?
CYP2C19 act: 0.4; CYP2C9 inhib: 35; CYP2C9 activ: 0.7; PostGolgi yeast: 29; PostGolgi ctrl: 55*; CYP2C19 inhib: 55*

How did COc1ccc(C2CC(=O)N3C(=C2C#N)SCC3(O)c2ccccc2)cc1 (stereo not given) do in these assays?
CYP2C19 act: 0.2; CYP2C9 inhib: 100*; CYP2C9 activ: 0; PostGolgi yeast: -3; PostGolgi ctrl: 7; CYP2C19 inhib: 84*

Results for Cc1ccc(-c2c3c(=O)n(C)c(=O)n(C)c3cn2Cc2ccccn2)cc1 ?
CYP2C19 act: 1; CYP2C9 inhib: -15; CYP2C9 activ: 1.1; PostGolgi yeast: -2; PostGolgi ctrl: 15; CYP2C19 inhib: 0

How did COc1cccc(C2CC(=O)N3CN(c4ccccc4F)CSC3=C2C#N)c1 (stereo not given) do in these assays?
CYP2C19 act: 0.3; CYP2C9 inhib: 84*; CYP2C9 activ: 0.2; PostGolgi yeast: -6; PostGolgi ctrl: 3; CYP2C19 inhib: 68*

Results for CSc1ccccc1NC(=O)c1cccnc1 ?
CYP2C19 act: 1.1; CYP2C9 inhib: -13; CYP2C9 activ: 1.1; PostGolgi yeast: 0; PostGolgi ctrl: 11; CYP2C19 inhib: -8

What do the screens show for `O=C(/C=C/c1cccc(C(F)(F)F)c1)Nc1cccc(C(F)(F)F)c1`?
CYP2C19 act: 0.9; CYP2C9 inhib: -187; CYP2C9 activ: 2.9*; PostGolgi yeast: 5; PostGolgi ctrl: 20; CYP2C19 inhib: 10

How did CC(c1ccccc1)C1C(C#N)=C(N)SC(N)=C1C#N (stereo not given) do in these assays?
CYP2C19 act: 0.1; CYP2C9 inhib: -1; CYP2C9 activ: 1; PostGolgi yeast: -10; PostGolgi ctrl: 6; CYP2C19 inhib: 93*

Results for COc1ccc(OC)c(-n2c(SCC(=O)N3CCc4ccccc43)nc3c(c2=O)SCC3)c1 ?
PostGolgi yeast: 9; PostGolgi ctrl: 41*

What do the screens show for `CSc1ccc(S(=O)(=O)Nc2ccc3c4c(cccc24)CC3)cc1`?
CYP2C19 act: 0; CYP2C9 inhib: -45; CYP2C9 activ: 1.5; PostGolgi yeast: 23; PostGolgi ctrl: 66*; CYP2C19 inhib: 98*

How did CCN(c1ccc(NC(=O)COC(=O)c2ccc3ccccc3n2)cc1)C(C)C do in these assays?
CYP2C19 act: 0.8; CYP2C9 inhib: 15; CYP2C9 activ: 0.9; PostGolgi yeast: 5; PostGolgi ctrl: 0; CYP2C19 inhib: 19

What do the screens show for `Cc1cc(C)n(-c2nc3c(c(=O)[nH]c(=O)n3C)n2Cc2cccc(Br)c2)n1`?
CYP2C19 act: 0.4; CYP2C9 inhib: 46; CYP2C9 activ: 0.5; PostGolgi yeast: 6; PostGolgi ctrl: 12; CYP2C19 inhib: 55*

What do the screens show for `Cn1nc([N+](=O)[O-])c2c(-c3nc4ccccc4s3)c(N)n(C3CCCCC3)c2c1=O`?
CYP2C19 act: 1.1; CYP2C9 inhib: 29; CYP2C9 activ: 0.7; PostGolgi yeast: -1; PostGolgi ctrl: 26; CYP2C19 inhib: -8

How did CN(C)C(=O)Cn1cnc2c(cnn2-c2ccccc2Cl)c1=O do in these assays?
CYP2C19 act: 0.9; CYP2C9 inhib: 0; CYP2C9 activ: 1; PostGolgi yeast: -3; PostGolgi ctrl: 1; CYP2C19 inhib: 7

What do the screens show for `CCCc1cc(=O)[nH]c(SCc2cc(Cl)ccc2OC(F)F)n1`?
CYP2C19 act: 0.7; CYP2C9 inhib: 60*; CYP2C9 activ: 0.4; PostGolgi yeast: 2; PostGolgi ctrl: 28; CYP2C19 inhib: 28

Results for O=C(Cn1c(C(F)(F)F)nc2ccccc21)c1ccc(Br)cc1 ?
CYP2C19 act: 1.1; CYP2C9 inhib: -3; CYP2C9 activ: 1; PostGolgi yeast: 1; PostGolgi ctrl: 0; CYP2C19 inhib: -11

Results for Cn1c(=O)c2c(ncn2CCCNC2=CC(C)(C)CC(=O)C2)n(C)c1=O ?
CYP2C19 act: 1.2; CYP2C9 inhib: -23; CYP2C9 activ: 1.2; PostGolgi yeast: 1; PostGolgi ctrl: -8; CYP2C19 inhib: -18

How did CCCCOc1ccc(Cl)cc1CSc1nnc(C)n1N do in these assays?
CYP2C19 act: 0.8; CYP2C9 inhib: 20; CYP2C9 activ: 0.8; PostGolgi yeast: 5; PostGolgi ctrl: 1; CYP2C19 inhib: 19

How did COc1ccc(C(=O)Nc2ccc3c(c2)Cc2ccccc2-3)cc1 do in these assays?
CYP2C19 act: 0.9; CYP2C9 inhib: -2; CYP2C9 activ: 1; PostGolgi yeast: -4; PostGolgi ctrl: 21; CYP2C19 inhib: 5

Results for CC(C)(C)n1nnnc1CN1CCN(C2CCCC2)CC1 ?
CYP2C19 act: 1; CYP2C9 inhib: -16; CYP2C9 activ: 1.2; PostGolgi yeast: -3; PostGolgi ctrl: 0; CYP2C19 inhib: 1

Results for CCOCC(=O)Nc1nnc(C2CCCCC2)s1 ?
CYP2C19 act: 1; CYP2C9 inhib: 3; CYP2C9 activ: 1; PostGolgi yeast: -3; PostGolgi ctrl: -3; CYP2C19 inhib: -3

What do the screens show for `CCOC(=O)N1CCN(C(=O)c2ccc(N(Cc3ccc(C)cc3)S(C)(=O)=O)cc2)CC1`?
CYP2C19 act: 0.3; CYP2C9 inhib: 86*; CYP2C9 activ: 0.1; PostGolgi yeast: -3; PostGolgi ctrl: 5; CYP2C19 inhib: 65*

High-throughput results deposited in PubChem by several laboratories.
